Among the data in PubChem BioAssay AID2314 (National Center for Advancing Translational Sciences (NCATS), 2010) are max response values, retold here.

About 37,000 (12%) of roughly 300,000 compounds were called active. The sample as a whole holds a higher share of actives than the screen did. Unmarked numbers belong to inactive results. Cut-off read from the data, not from the text of the source: active = max response mostly above about 13% (no sharp cut-off); inactive = mostly below about 14%.

This test is described as follows: Cycloheximide Counterscreen for Small Molecule Inhibitors of Shiga Toxin. Note: read at 38.3 µM for the half of the compounds with a filed dose; 0% is about no effect. The conditions noted are these: cell reporter, cycloheximide protein synthesis inhibition counterscreen; stronger effect = higher value. On the technique in general: Counterscreens check selectivity or assay interference.
For the compound `Cc1nn(CC(=O)NCCc2ccccc2)c(=O)c2cc3occc3n12`, the max response was -3.95%.

Consider `COc1ccc(-c2cc(C3CCN(c4ncccc4[N+](=O)[O-])CC3)[nH]n2)cc1`, for which the max response was -2.37%.

Consider `COC(=O)CNC(=O)c1ccccc1F`, for which the max response is -2.02%.

Regarding `Cc1cccc(C)c1NC(=O)N1CC(C)OC(C)C1` (stereo not drawn), the max response is -0.915%.

As for `COC(=O)COc1ccc2c(c1C)O/C(=C\c1ccco1)C2=O`, the max response is 8.5%.

For `CCCCN(CCCC)CCNC(=O)CN1C(=O)COc2ccc(S(=O)(=O)N3CCOCC3)cc21`, the max response is -2.14%.

With `Cc1cccc(C(=O)c2cccc(C)c2)c1`, the max response is 0.416%.

Turning to `CCCc1nc2ccccc2c(C(=O)OCC(=O)c2ccc3c(c2)NC(=O)CO3)c1CC`, the max response was -2.81%.

For `c1ccc2[nH]c(-c3nc4ccccc4[nH]3)nc2c1`, the max response is 33.9% (active).

Turning to `COc1ccccc1C(=O)Nn1cnnc1`, the max response is -2.95%.

`Cc1ccc(N2C(=O)CC(NCc3ccc4c(c3)OCO4)C2=O)cc1Cl` (stereo not drawn): the max response is 24% (active).

As to `O=C(CCc1ccccc1)Nc1ncc([N+](=O)[O-])s1`, the max response is 60.9% (active).

Regarding `O=C(N/N=C\C1CC=CCC1)c1ccc(Br)o1` (stereo not drawn), the max response was 29.4% (active).

`O=S(=O)(Nc1ccccc1)c1ccc(NS(=O)(=O)c2cccs2)cc1`: the max response was -2.66%.

For `N#CCOc1ccc(C2=NO[C@@H]3[C@@H]4C[C@@H]([C@H]5C(=O)N(c6ccc7c(c6)OCO7)C(=O)[C@@H]45)[C@H]23)cc1`, the max response was -3.49%.

Take `Cc1ccccc1CC1(CO)CCCN(Cc2ccc3c(c2)OCCO3)C1` (stereo not drawn): the max response was -2.18%.

With `COc1ccc(NC(=O)C2CCCN(S(=O)(=O)c3cccc4cccnc34)C2)cc1` (stereo not drawn), the max response was -0.912%.

As for `COc1cc(-c2c(-c3ccc4c(c3)OCO4)noc2C)ccc1F`, the max response is 31.7% (active).

Consider `COc1ccc(CNC(=O)C2CCN(C(=O)c3ccccc3)CC2)cc1`, for which the max response was 1.61%.

For `O=C(CN1CCN(c2ncc(C(F)(F)F)cc2Cl)CC1)Nc1ccc2c(c1)OCO2`, the max response was 2.27%.

On to `CSCCC(NC(=O)c1cc([N+](=O)[O-])cc([N+](=O)[O-])c1)c1nc2ccccc2[nH]1` (stereo not drawn), for which the max response was -1.41%.

In the case of `Cc1cc(C)c(NC(=O)CN2CCCCCC2)c(C)c1`, the max response was 34.2% (active).

With `CC(=C/c1ccccc1)/C=N/NC(=O)c1cc(C)oc1C`, the max response is 34.8% (active).

With `Cc1nnsc1C(=O)NCc1c(F)cccc1Cl`, the max response was 8.44%.

In the case of `CN1CN(C)c2ccc([N+](=O)[O-])c3cccc1c23`, the max response was -0.807%.

For the compound `CCn1c(=N)c(C(=O)NCCCOC)cc2c(=O)n3cccc(C)c3nc21`, the max response is -3.15%.

`C=CCOC(=O)C1=C[C@@H](c2ccccc2)C[C@@H](OCc2ccc(CO)cc2)O1`: the max response is 8.03%.

For `CC1COc2ccccc2N1C(=O)c1ccc(F)cc1` (stereo not drawn), the max response is -4.53%.

Consider `COc1ccc(N(CC(=O)NCCSCc2cccc(Cl)c2)S(C)(=O)=O)cc1`, for which the max response is 10.3%.

As to `CC(NCCc1ccc(S(N)(=O)=O)cc1)C(=O)NCc1ccccc1` (stereo not drawn), the max response is 2.64%.

As to `COc1ccc(-c2cc3nc(C)c(CCC(=O)NC(C)CCc4ccco4)c(C)n3n2)c(OC)c1` (stereo not drawn), the max response is 8.95%.

Regarding `COC(=O)c1ccc(OC(=O)c2nn(C)cc2Cl)c(OC)c1`, the max response is 8.01%.

Take `CS(=O)(=O)Nc1ccc(C2=NN(S(C)(=O)=O)C(c3cccs3)C2)cc1` (stereo not drawn): the max response was 33.7% (active).

Turning to `O=C(c1ccc[nH]c1=S)N1CCN(S(=O)(=O)c2ccc(Br)cc2Cl)CC1`, the max response is -2.01%.

For `O=[N+]([O-])c1ccccc1N/N=C1\CCc2ccccc21`, the max response is 22.3% (active).

With `Cc1cc2cc(CNC(=O)c3cccs3)ccc2[nH]1`, the max response was 24.1% (active).

With `COc1ncnc2sc3c(c12)CCCC3`, the max response was -0.884%.

For the compound `CCc1ccccc1NC(=S)Nc1cc(OC)c(NC(=O)C(C)C)cc1OC`, the max response was -6.46%.

Regarding `Cc1cccc(N2C(=O)SC(SC(=Nc3ccccc3)Nc3ccccc3)C2=O)c1` (stereo not drawn), the max response was 50% (active).

As to `CCCCc1cc(=O)oc2c(C)c(OCC(=O)N3CCC(C(N)=O)CC3)ccc12`, the max response is -2.86%.

For the compound `Cc1ccc(S(=O)(=O)N(C)c2nc3ccccc3n3c(C(C)C)nnc23)cc1`, the max response is 1.55%.

With `Cc1nc2cc(NC(=O)NC3CC3)ccc2n1C`, the max response is 20.8% (active).

On to `O=S1(=O)N=C(N(CCO)/N=C/c2ccccc2F)c2ccccc21`, for which the max response is -7.2%.

Regarding `Cc1ccc(C(=O)CCC(=O)N(C)CC(=O)Nc2c(Cl)cccc2Cl)cc1`, the max response was 1.06%.

`O=C(CCC1CCCN(Cc2ccc(O)c(Cl)c2)C1)NCc1ccccc1F` (stereo not drawn): the max response was -1.08%.

Take `O=C(O)C(c1ccccc1)N1C(=O)/C(=C\c2ccc(-c3cccc(Cl)c3)o2)SC1=S` (stereo not drawn): the max response was 0.131%.

As to `CCc1ccc2oc(-c3ccc(N)cc3)nc2c1`, the max response is 38.2% (active).

Regarding `CCN(CC(=O)Nc1ccc(C)c(S(=O)(=O)N(C)C)c1)Cc1ccccc1`, the max response is 10.7%.

As for `CCCCn1c(O)c(C(CC)=NCc2ccco2)c(=O)[nH]c1=O`, the max response was -4.03%.

As for `CCOC(=O)C1=C(c2ccccc2)NC(=O)NC1c1cc(OCC)c(O)c([N+](=O)[O-])c1` (stereo not drawn), the max response is -1.22%.

`Cn1c(=NC(=O)c2ccco2)sc2cccc(F)c21`: the max response was 72.9% (active).

Consider `Cn1c2ccccc2c(=O)c2c(=O)n(Cc3ccco3)c(COc3ccccc3)nc21`, for which the max response is -1.78%.

As to `CCOc1ccccc1C1CC(c2cccc(NS(C)(=O)=O)c2)=NN1C(=O)c1ccccc1` (stereo not drawn), the max response is -1.46%.

Take `CCCCC(CC)C(=O)Nc1ccc(Cl)cn1` (stereo not drawn): the max response is -1.66%.

Turning to `C=CCSc1nc2c(c(=O)[nH]c(=O)n2C)n1Cc1ccccc1`, the max response is -3.59%.

For `Cc1ccc(NC(=O)C2CC(c3ccc(F)cc3)=NO2)cc1` (stereo not drawn), the max response was 4.66%.

In the case of `Cc1ccc(N(CC(=O)Nc2cc(C)cc(C)c2)S(=O)(=O)c2cccc3nonc23)cc1`, the max response was -2.6%.

As for `Cc1ccc(S(=O)(=O)N2CCN(C)CC2)cc1`, the max response is 1.47%.

Regarding `O=C(COC(=O)/C=C/c1ccc2c(c1)OCO2)NC1CCS(=O)(=O)C1` (stereo not drawn), the max response is 2.81%.

With `Cc1cccc(-n2c(O)c(/C=N/N3CCOCC3)c(=O)[nH]c2=S)c1`, the max response was -8.26%.

Turning to `CCSc1nnc(NC(=O)c2ccc(C)cc2)s1`, the max response was 32.4% (active).

Consider `C/C(=N\NC(=O)C1(C)CC1(Br)Br)c1ccc(C)cc1C` (stereo not drawn), for which the max response was 12.6%.

For the compound `O=C(Nc1ccc2c(c1)OCO2)c1sc2cc(Cl)ccc2c1Cl`, the max response was 2.36%.

Regarding `O=S(=O)(c1ccc(Cl)cc1)N1CCCN(c2ccc(C(F)(F)F)cn2)CC1`, the max response was -1.58%.

`COC(=O)C1=C(Nc2ccc(C)cc2)C=C(C)C(C(=O)OC)C1c1ccc(F)cc1` (stereo not drawn): the max response is 10.3%.

Regarding `CCn1c(NC(=O)c2nn(C)cc2Br)nc2ccccc21`, the max response is -2.42%.

With `NS(=O)(=O)c1ccc(CNC(=O)c2cnccn2)cc1`, the max response is -2.6%.

As for `Cc1ccc(O)c(-c2cc(C(=O)NCc3ccccc3)[nH]n2)c1`, the max response is 11.1%.

For the compound `Cn1cccc1/C=N/NC(=O)c1ccc(OC(F)(F)C(F)F)cc1`, the max response was 38.1% (active).

Turning to `Cc1cc(C)nc(NS(=O)(=O)c2ccc(N3C(=O)C4CCCCC4C3=O)cc2)n1` (stereo not drawn), the max response is 1.2%.

Turning to `CCOC(=O)c1c(C)[nH]c(C(=O)NCCN2CCOCC2)c1C`, the max response was -3.76%.

As for `COc1ccccc1OCc1ccc(C(=O)N2CCN(C)CC2)o1`, the max response was 1.3%.

`Cc1nc(N2CCOCC2)sc1C(=O)NN`: the max response was -3.93%.

Regarding `Cc1ccc(C)c(CN2CCC(CNC(=O)Nc3ccc(C)c(F)c3)CC2)c1`, the max response is 1.71%.

Consider `CC1(C(=O)NNC(=S)NCC2CCCO2)CC1(Cl)Cl` (stereo not drawn), for which the max response is -4.02%.

Turning to `CC(=O)c1cc(C#N)c(N2CCCCC2)nc1C`, the max response was 2.13%.

For the compound `COc1cc(C(=O)N2CCN(C3CCC(C)CC3)CC2)cc(OC)c1OC` (stereo not drawn), the max response was -0.901%.

With `Nc1nnnn1/N=C/c1cccs1`, the max response is -4.55%.

With `O=C1NC(=O)C(c2ccc(Cl)cc2)N1` (stereo not drawn), the max response is -2.12%.

Turning to `CNC(=O)c1[nH]cnc1C(=O)N[C@@H](CC(C)C)C(=O)OC(C)(C)C`, the max response was -1.12%.

On to `Cc1ccc(OCc2n[nH]c(=S)n2-c2ccc(C)cc2)cc1`, for which the max response is -1.5%.

For the compound `COc1ccc(O)c(/C=N/N=C/c2cccc([N+](=O)[O-])c2)c1`, the max response was -1.21%.

As for `CC(=O)Nc1ccc(OCC(=O)NCc2ccc(C)cc2)cc1`, the max response is 7.82%.

Consider `O=C(Nc1cccc(Cl)c1)C1CCCN(c2cnccn2)C1` (stereo not drawn), for which the max response was 5.49%.

`COc1cccc(CNC(=O)CCC2CCCN(Cc3ccc(OC(F)F)cc3)C2)c1` (stereo not drawn): the max response is -2.71%.

Turning to `O=C(c1c(F)cccc1Cl)N1CCN(c2ccccn2)CC1`, the max response was -8.36%.

Take `O=C(Nc1ccc(S(=O)(=O)Nc2ccccn2)cc1)c1ccccc1`: the max response is -3.7%.

For `COc1ccc(C(C(=O)NC2CCCCC2)N(C(=O)Cc2c[nH]c3ccccc23)c2ccccc2)cc1OC` (stereo not drawn), the max response is -2.16%.
